# An excerpt weighted towards active compounds, which were near 5.7% of everything screened.
# hcDAF12 agonist: activates DAF-12 receptor from parasite H. contortus. HEK293 hcDAF-12 lit1-tk-luc reporter, luminescence; 0% DMSO, 100% Δ7-dafachronic acid. activation, % at 6.8 µM. 1.4% of 370,000 active;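 active = activation above the mean of all tested compounds plus 3 SD, cut at about 5.5% in these data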;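 also: 100% = response to 3 µM Δ7-dafachronic acid high control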
# AHR activator: human AHR activation; P35869; AHR-responsive luciferase reporter cells, luminescence; 2.5% of 320,000 active; AID 2796; activation, % at 5 µM; in the data active = activation above about 47%;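 also: 0% = vehicle wells and 100% = reference agonist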
# Target sequence (P35869 whole entry, looked up): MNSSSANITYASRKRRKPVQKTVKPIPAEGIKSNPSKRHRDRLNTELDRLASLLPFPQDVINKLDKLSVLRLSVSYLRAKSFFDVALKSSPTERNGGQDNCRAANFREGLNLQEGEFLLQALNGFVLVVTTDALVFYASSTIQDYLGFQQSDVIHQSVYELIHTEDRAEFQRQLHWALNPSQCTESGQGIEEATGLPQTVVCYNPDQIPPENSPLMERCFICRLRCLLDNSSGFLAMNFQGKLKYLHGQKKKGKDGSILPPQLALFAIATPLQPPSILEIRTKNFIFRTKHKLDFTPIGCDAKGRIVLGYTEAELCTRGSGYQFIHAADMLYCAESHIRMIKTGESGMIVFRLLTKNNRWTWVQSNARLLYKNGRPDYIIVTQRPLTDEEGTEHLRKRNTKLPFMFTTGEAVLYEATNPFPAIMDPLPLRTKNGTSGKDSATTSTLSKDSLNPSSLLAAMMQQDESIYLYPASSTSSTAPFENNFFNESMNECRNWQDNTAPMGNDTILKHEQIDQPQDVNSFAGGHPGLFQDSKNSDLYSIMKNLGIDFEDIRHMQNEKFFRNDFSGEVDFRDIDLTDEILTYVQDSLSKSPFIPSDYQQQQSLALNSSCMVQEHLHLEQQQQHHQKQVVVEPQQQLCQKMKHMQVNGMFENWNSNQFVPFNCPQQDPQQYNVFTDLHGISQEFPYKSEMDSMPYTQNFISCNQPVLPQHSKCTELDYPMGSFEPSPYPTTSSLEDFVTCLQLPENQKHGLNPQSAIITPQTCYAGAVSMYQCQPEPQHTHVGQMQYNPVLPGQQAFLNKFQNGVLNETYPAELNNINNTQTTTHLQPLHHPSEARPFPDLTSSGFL
# hgDAF12 agonist: agonists of H. glycines DAF-12 nuclear receptor; HEK293 GAL4-hgDAF12 UAS-luciferase reporter, agonist luminescence; normalized to butyrate control; activation, % at 6.8 µM; 1.8% of 370,000 active; AID 687014;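 active = activation above a cutoff set at the mean of all screened compounds plus 3 SD, cut at about 10% in these data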;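 also: 0% = DMSO wells and 100% = sodium butyrate wells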
# DAX1 inh-1: blocks DAX1 repression of SF-1 activated StAR promoter; AID 652010; HEK293T StAR-luciferase reporter, SF-1/DAX-1 repression relief; 1.1% of 370,000 active; inhibition, % at 6.8 µM;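 active = inhibition above the mean over all tested compounds plus 3 SD, cut at about 3.6% in these data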;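 also: 0% = DAX-1 cells with DMSO and 100% = cells lacking DAX-1 with DMSO; higher inhibition means more luminescence from relief of DAX-1 repression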
# DAX1 inh-2: inhibits human nuclear receptor DAX1. inhibition, % at 6.75 µM. P51843. 0.99% of 340,000 active. HEK293 Gal4-DAX1 luciferase reporter, luminescence;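 active = inhibition above the mean over all tested compounds plus 3 SD, cut at about 4.2% in these data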;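 also: 0% = DAX1-transfected cells with DMSO and 100% = empty-vector control cells with DMSO; inhibition shows as a rise in luminescence from relieved DAX1 repression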
# ssDAF12 agonist: activates DAF-12 receptor from parasite S. stercoralis. HEK293 ssDAF-12/GRIP1 lit1-tk-luc reporter, luminescence; % of 3 µM dafachronic acid response. 1% of 370,000 active. activation, % at 6.8 µM;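 active = activation above the mean over all tested compounds plus 3 SD, cut at about 0.9% in these data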;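 also: 0% = DMSO-only wells and 100% = 3 µM delta7-dafachronic acid wells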
# The depositor's hits bear a star; / = no result shown.
SMILES,hcDAF12 agonist,AHR activator,hgDAF12 agonist,DAX1 inh-1,DAX1 inh-2,ssDAF12 agonist
O=C(/C=C/c1ccco1)NC(=S)Nc1cccc(-c2nc3ccccc3o2)c1,0.7,56.8*,4.3,-2.2,-2.2,-0.4
O=C(/C=C/c1ccco1)Nc1cccnc1,0.2,71.0*,5.2,0.6,2.0,0.4
CC(NC(=O)CN1C(=O)NC2(CCCCC2)C1=O)c1ccc(S(N)(=O)=O)cc1 (configuration not stated),1.4,/,0.3,3.9*,-1.1,-0.9
O=C(Nc1ccc(-c2ccc([N+](=O)[O-])cc2)cc1)c1ccccc1F,1.3,-7.4,-0.1,1.0,1.7,-1.7
CCOC(=O)[C@]12CCCC=C1N(CCC1=CCCCC1)C(=O)[C@H](CC(=O)NCc1ccccc1)C2,-1.0,/,0.3,2.8,/,-1.4
O=C1CCCN1c1nccs1,-0.5,-2.1,-1.1,0.6,0.2,-0.2
Cc1cc2nc(-c3ccccc3)c(Cc3cccc(F)c3)n2c(C)c1Br,4.4,/,2.9,2.5,/,-0.3
COc1ccccc1NC(=S)N(Cc1ccco1)Cc1cc2cc(C)ccc2[nH]c1=O,0.3,71.1*,5.3,-0.6,-1.0,-1.4
COc1cccc2[nH]c3c(N4CCC5(CC4)OCCO5)ncnc3c12,-1.6,37.4,0.7,0.2,-0.2,-0.5
Cc1cccc(NC(=O)CCNS(=O)(=O)c2cc(Br)cnc2N)c1C,0.2,2.5,1.8,0.0,0.4,-1.1
O=C(NNc1nc2cc3c(cc2s1)OCCO3)c1ccc(F)cc1,4.3,41.9,3.8,-0.2,3.1,0.1
COCCN(CCOC)c1nc(-c2ccc(C)cc2)nc2ccccc12,3.5,32.3,0.5,-0.2,-1.5,-0.4
CCCOc1ccccc1/C=C(\C#N)C(=O)Nc1cccnc1,-0.3,4.7,3.7,0.1,5.0*,-0.6
CCc1c(C)c(C#N)c2[nH]c3ccccc3n2c1=S,0.2,58.7*,-0.4,-0.9,-0.8,-1.4
Cc1cc(C)cc(C(O)c2ncc(-c3ccccc3)[nH]2)c1 (configuration not stated),0.0,/,0.0,-0.5,/,-1.2
N#Cc1cc2ccccc2nc1SCC(=O)NC1CC1,0.3,64.0*,2.2,0.5,-0.2,-0.8
O=C(Nc1cccc(Cl)c1)c1csc(-c2ccccc2)n1,1.6,93.2*,4.3,0.9,1.2,-0.6
CCOC(=O)c1c(C)oc2c1c(C=NCC1CCCO1)c(O)c1ccccc12 (configuration not stated),0.3,/,-4.5,-1.2,6.6*,-1.4
Cc1ccc(/C=C/C(=O)c2ccccc2O)cc1,-1.8,1.4,1.1,-0.1,2.5,-1.4
Cc1cc(Nc2cc(Cl)cc(Cl)c2)nc(N)n1,-2.0,20.2,-5.1,-0.2,-3.5,-1.5
S=C(Nc1ccc(Cl)cc1Cl)Nc1ccccc1Oc1ccccc1,/,2.5,/,/,1.6,/
Cc1ccc(S(=O)(=O)NCCNc2ccccc2[N+](=O)[O-])cc1,-1.0,2.0,-0.2,0.8,4.3*,-2.2
COCCNC(=O)c1ccc(CS(=O)(=O)c2ccc(OC)cc2)o1,-0.2,-0.2,-3.8,-0.6,5.2*,-0.6
Nn1c(SCCOc2ccccc2)nnc1-c1cccnc1,1.4,25.1,1.7,-0.3,0.3,-0.9
Nc1cc(Cl)nc(N/N=C/c2ccc([N+](=O)[O-])cc2)n1,-0.1,4.5,2.7,-1.6,-0.1,-1.9
SMILES,hcDAF12 agonist,AHR activator,hgDAF12 agonist,DAX1 inh-1,DAX1 inh-2,ssDAF12 agonist
COc1ccccc1C(=O)N/N=C(\C)c1ccc(NC(=O)Cc2ccccc2)cc1,5.2,33.3,7.3,1.6,1.0,-0.2
O=C(Nc1cccc([N+](=O)[O-])c1)OCc1ccc2c(c1)OCO2,-1.0,/,0.7,-0.6,/,-1.0
Cc1ccc2oc(-c3ccc(NC(=O)c4ccncc4)cc3O)nc2c1,0.2,-1.8,12.0*,1.2,0.8,-0.3
O=C(NCCc1ccc(Cl)cc1)c1cc(S(=O)(=O)N2CCCCC2)c[nH]1,/,1.5,/,/,-1.0,/
CCN1CCN(C(=O)c2cc3c(=O)n(C)c4ccccc4c3n2C)CC1,1.8,4.7,-0.5,2.3,5.8*,-0.9
CCOC(=O)/C(C#N)=C/c1cn(CCC(=O)O)nc1-c1ccc(OC)cc1,-0.5,0.7,0.2,0.3,6.6*,-0.9
CC(C)n1c2ccccc2c2cc([N+](=O)[O-])ccc21,-1.8,2.1,-0.8,-0.3,1.6,-1.6
CCOc1nc(-c2ccc(Cl)cc2)nc2ccccc12,3.3,61.6*,-0.8,0.4,-0.8,-0.4
O=c1oc2ccccc2n1Cc1cccc(Cl)c1,-3.3,-2.8,1.8,0.2,6.4*,-1.6
CN(C)C(=S)NC(=S)Nc1ccc2ccccc2c1,11.7*,/,16.8*,3.0,0.2,1.3*
O=CNc1cc2c(cc1Br)-c1ccccc1C2O (configuration not stated),1.8,/,-0.3,0.8,-0.8,0.8
COc1ccc(-c2ccc(-c3nnn(CC(C)=O)n3)cc2)cc1,1.5,5.0,8.0,0.1,-0.3,-1.4
COc1ccccc1NS(=O)(=O)c1cccc(C(=O)NCc2ccco2)c1,-1.9,2.4,1.0,-0.2,0.0,-1.3
CC(C)(O)C(=O)N=Nc1c(O)[nH]c2ccccc12,5.0,7.0,10.5*,2.3,1.4,-0.2
O=C(Nc1ccc2[nH]ncc2c1)c1ccccc1Cl,1.0,10.6,13.2*,1.2,-1.4,-1.0
CCCc1cc(=O)oc2cc(OC(C)C(=O)NCC3CCC(C(=O)O)CC3)c(Cl)cc12 (configuration not stated),-1.0,-1.1,1.0,0.8,4.5*,-1.4
O=C(COc1cccc2c1CCNC2=O)Nc1cccc(F)c1,-1.5,49.1*,0.1,-1.9,0.2,-1.0
COc1ccc2c(CC(=O)N3CCc4ccccc43)coc2c1,5.8*,-1.5,10.2,2.9,0.7,0.5
O=C(NN=C(c1ccccc1)c1ccccn1)c1ccccc1,-2.3,19.5,-9.8,-5.4,-2.9,-1.7
COc1ccc(OCc2nnc(SCC(=O)NCC3CCCO3)n2N)cc1 (configuration not stated),-0.2,-1.1,1.2,-0.3,2.5,-0.5
CCNC(=O)Nc1ccc2c(c1)C(=O)N(C)[C@H]1CC[C@H](CC(=O)N[C@H](C)c3ccccc3)O[C@@H]1CO2,1.3,/,1.1,0.3,/,-1.0
COC(=O)[C@@]12C[C@@H](CC(=O)NCc3cccc(C(F)(F)F)c3)C(=O)N(Cc3ccc4c(c3)OCO4)C1=CCC(C)(C)C2,2.0,/,-2.2,0.6,/,-0.2
O=C1NC(=O)/C(=C\c2ccc(O)cc2O)S1,0.3,12.1,6.5,0.7,0.5,-1.4
O=C(c1ccc2nc(N3CCOCC3)sc2c1)N1CCCC1,2.3,7.9,1.6,0.7,0.9,-1.4
CCN1C(=O)[C@@H]2[C@@H](c3ccc(-c4ccc(F)cc4)c(OC)c3)N3CCC[C@@]3(C(=O)OC)[C@@H]2C1=O,-2.7,-1.0,-1.6,-0.2,-0.7,-1.6
CCc1nc2ccc(C(=O)NCCCN3CCN(c4ccccc4F)CC3)cc2nc1CC,-1.5,5.1,-1.1,-0.6,0.8,-1.3

# Source: PubChem (The Scripps Research Institute Molecular Screening Center)
